nsP2pro inh = Primary qHTS for inhibitors of NSP2Pro chikungunya virus (CHIKV). Polyprotein P1234 (Chikungunya virus (strain S27-African prototype)), Q8JUX6. actives 1.1% (n = 31,000). AID 1964107, 2024. Potency, µM (titrated, usually from 24.9 µM), hits mostly inhibitors. FRET peptide cleavage, nsP2pro, fluorescence 1 h; calls by dose curve; note: nearly all actives have a fitted effect of over 60% in size
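Recombinant nsP2pro (150 nM) was preincubated with compound 15 min at room temperature in 10 mM Tris-HCl pH 8.0, 0.01% Tween 20. Peptide 2 FRET substrate (2.5 uM) was then added and fluorescence read after 1 h. Seven-point series, up to 25 uM.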
Hits are given with their value; 0 = inactive; ! = a repeat was not active. The sample as a whole holds a higher share of hits than the screen did.

SMILES	nsP2pro inh
CC(C#N)C(C)O[C@@H]1O[C@H](CO)[C@@H](O)[C@H](O)[C@H]1O (stereo partly specified)	0
CC(=O)c1ccc(N2CCN(c3ccc(NC(=O)c4ccc(F)cc4)cc3C(=O)O)CC2)cc1	0
CC1=C(c2ccc(Cl)cc2)S(=O)(=O)N=C1N1CCC(C(=O)NCCc2ccco2)CC1	11µM
COC(=O)[C@@H](N)CS	11µM
CO[C@H]1C[C@@H]2CC[C@@H](C)[C@@](O)(O2)C(=O)C(=O)N2CCCC[C@H]2C(=O)O[C@H]([C@H](C)C[C@@H]2CC[C@@H](OP(C)(C)=O)[C@H](OC)C2)CC(=O)[C@H](C)/C=C(\C)[C@@H](O)[C@@H](OC)C(=O)[C@H](C)C[C@H](C)/C=C/C=C/C=C/1C	0
c1ccc(-n2cc(-c3nnc4n3CCCCC4)c3ccccc32)cc1	0
CC(=O)c1cc([N+](=O)[O-])c(Sc2ccc(F)cc2F)s1	0
COc1ccc2c(O[C@H]3CC4C(=O)N(C)CCCC/C=C\[C@@H]5C[C@@]5(C(=O)NS(=O)(=O)C5CC5)NC(=O)[C@@H]4C3)cc(-c3nc(C(C)C)cs3)nc2c1C (stereo partly specified)	0
Cc1ccc(S(=O)(=O)Nc2ccc(Cl)cc2C(=O)Nc2nc(-c3ccccc3)cs2)cc1	0
CS(=O)(=O)N1CCN(c2nc(-c3ccc(Br)cc3)cs2)CC1	0
COc1ccnc(NC(=S)N2CCN(c3cc(C(F)(F)F)cc(C(F)(F)F)c3)CC2)c1	0
N#Cc1cccc(-c2ccc(NC(=O)c3cccs3)cn2)c1	0
Oc1ccc2nc(CN3CCC(Cc4ccccc4F)CC3)[nH]c2c1	0
c1ccc(-n2ccc(-c3nnc4n3CCCCC4)c2)cc1	13µM
CC(C)NC(=O)C[C@@H]1O[C@H](CNC(=O)C2CC2)[C@@H](O)[C@H]1O	0
O=C(NCc1ccc2c(c1)CCCO2)c1ccc(C2CCNC2)cc1 (stereo unspecified)	0
Cc1cccc(CSc2nc3cccnc3n2Cc2ccc(C(=O)NCc3ccco3)cc2)c1	0
Cc1cc(-c2nnc3n2CCCCC3)c(C)n1-c1cccnc1	0
Cc1cccc(-c2ocnc2C(=O)N2CC[C@H](CO)[C@H](NC(=O)C3CC3)C2)c1	0
CC(C)(C)c1ccc(-n2cnc3cc(C(=O)N4CCCCC4)ccc32)cc1	0
O=C(Cn1cccc1-c1nc(-c2ccc(F)cc2)no1)NCc1ccccc1Cl	0
Cn1cc(-c2cnc(Nc3ccc(F)c(Cl)c3)c3c2CCO3)cn1	8.9µM
COCCN(C)Cc1ccc2nc3sc(C(=O)N(C)C4CCCCC4)cn3c2c1	0
Cn1cc(CN2CCCC(COc3ccccc3C(=O)N3CCCCC3)C2)c2ccccc21 (stereo unspecified)	0
O=C(CC1C(=O)NCCN1Cc1ccoc1)NCc1nnc2n1CCCCC2 (stereo unspecified)	0
SMILES	nsP2pro inh
CC(C)CN(C1CCN(C)CC1)C1CN(C(=O)c2cccs2)C1	0
Cn1nc(C2CCCC2)cc1[C@H]1CN2CC[C@H]1C[C@@H]2CNC(=O)c1cccs1	0
CC(=O)OC1CCC2(C)C(CCC3(C)C2CC=C2C4C(C)C(C)CCC4(C)CCC23C)C1(C)C(=O)O (stereo unspecified)	1.2µM
CC(C)CCN1CCC2(CC1)COc1ccccc1C(=O)N2	0
NC(=O)c1ncn(C2OC(CO)C(O)C2O)c1O (stereo unspecified)	0
Cc1cc(N[S+](=O)([O-])c2ccc(NC(=O)Cc3ccc(Cl)nc3)cc2)no1	0
O=C(Nc1ncc([S+](=O)([O-])N2CCOCC2)s1)c1cccc(Br)c1	0
COc1ccc2nc(S(=O)Cc3ncc(C)c(OC)c3C)[nH]c2c1 (stereo unspecified)	10µM!
COc1ccc(-c2cc(=S)ss2)cc1	11µM
COc1ccc(CC(=O)Nc2sc3c(c2C(=O)Nc2ccccc2)CCCCC3)cc1	0
Cc1nn2c(c1-c1ccccc1[S+](C)(=O)[O-])N(CCCc1ccccc1)CCC2	0
COc1ccc(-n2c(C)cc(-c3nnc4n3CCCCC4)c2C)cc1	0
Cc1ccc(NC(=O)Nc2ccc3c(c2)N(C)C(=O)c2ccccc2S3)c(C)c1	0
CCSc1ncc(Cl)c(C(=O)N(Cc2ccccc2)Cc2ccco2)n1	0
CCC1CCCCN1C(=O)c1nn(-c2ccc(OC)cc2)c(=O)c2c1c1ccccc1n2C (stereo unspecified)	0
CC(=O)Nc1sc2c(c1-c1nc3ccccc3s1)CCNC2	0
CCc1ccc(NS(=O)(=O)c2[nH]ncc2C(=O)OC)cc1	10µM
CCn1c(=O)c2cc(C(N)=O)c(N)nc2n(C2CC2)c1=O	0
CC1=C2C3OC(=O)C(C)C3(O)CCC2(C)CCC1 (stereo unspecified)	0
CCOC(=O)c1nn(-c2ccc(OC)cc2)c(=O)c2c(N)scc12	11µM
O=C(NCc1ccccc1Cl)c1ccc2nnc(-c3ccoc3)n2c1	11µM
CC(=O)c1ccc(-n2c(CCC(=O)O)ccc2-c2cccs2)cc1	0
CCNC(=O)c1ccc(-c2ccc3ncnc(NCCc4cnc[nH]4)c3c2)o1	0
O=C(Cc1ccccc1)Nc1sc2c(c1C(=O)Nc1ccccc1)CCCCC2	0
Cc1cccc(-c2noc(CCCC(=O)NCc3ccco3)n2)c1	0
SMILES	nsP2pro inh
Cc1nnsc1C(=O)N[C@H]1CCN(C(=O)c2ccco2)[C@H](C(=O)N[C@H](Cc2c[nH]c3ccccc23)C(N)=O)C1	0
N#Cc1c(-c2ccccc2C(F)(F)F)nc2ccccc2c1NCc1ccc(-c2ccnc(C(F)(F)F)c2)cc1	0
Cn1cccc1C(=O)NC1CCN(C(=O)N2CC3CC(C2)[C@H]2CCCC(=O)N2C3)CC1 (stereo partly specified)	0
CCC[C@@H](NC(=O)[C@@H]1[C@H]2CCC[C@@H]2CN1C(=O)[C@@H](NC(=O)[C@@H](NC(=O)c1cnccn1)C1CCCCC1)C(C)(C)C)C(=O)C(=O)NC1CC1	7.9µM
CC(=O)Nc1sc2c(c1-c1nccs1)CCNC2	0
O=C(Nc1ccc(Br)cc1)c1ccc(Br)c(S(=O)(=O)N2CCCCC2)c1	0
O=C(N[C@H]1CCN(C(=O)c2cc(C(F)(F)F)cc(C(F)(F)F)c2)[C@H](Cc2ccc(Cl)cc2)C1)c1ccnc2ccccc12	0
FC(F)(F)c1ccccc1-c1cc(C(F)(F)F)c2nc(C3=NOC4(CCCCC4)C3)[nH]c2c1	0
CC[C@H](C)C(=O)O[C@H]1C[C@@H](C)C=C2C=C[C@H](C)[C@H](CC[C@@H]3C[C@@H](O)CC(=O)O3)[C@H]21	0
CN1CCc2cc(Nc3ncc(C4CC4)c(NCCCNC(=O)C4CCC4)n3)ccc2C1	0
C=CCc1cc(OC)c(OC(C)C(O)c2ccc(O)c(OC)c2)c(OC)c1 (stereo unspecified)	0
CCOc1ccc(C(c2c(O)cc(C)n(CCOC)c2=O)N2CCN(c3ccccc3F)CC2)cc1 (stereo unspecified)	13µM
O=C(CC1CCN(C(=O)c2cc(F)ccc2F)C1)NC1CC1 (stereo unspecified)	0
O=C(c1nc2c(o1)CCN(Cc1cccc(F)c1)CC2)N1CCOCC1	2.8µM
O=C(NCCCNc1nc(Nc2ccc(N3CCOCC3)cc2)ncc1C1CC1)C1CCC1	0
CCCS(=O)(=O)NC[C@H]1C[C@@H]2CCN1C[C@@H]2c1cc(C(CC)CC)nc(-c2ccncc2)n1	0
CN1CCN(C(=O)[C@H](Cc2ccc(O[S+](=O)([O-])c3cccc4cnccc34)cc2)N[S+](=O)([O-])c2cccc3cnccc23)CC1	0
Cc1cccc(NC(=O)CSc2nc3ccccc3nc2N2CCC(C)CC2)c1	0
COCC(=O)N1c2nc(C(C)C)nn2C2(CCCCC2)[C@@H]2CCCC[C@@H]21	11µM

High-throughput results as filed in PubChem BioAssay.
